From the supplement of paper PMC6897291

Tested on: U-2932
Assay: growth inhibition by drug alone (1 - RLU/untreated control) (fraction); higher = stronger inhibition
Conditions: 177Lu-lilotomab satetraxetan 0 ug/ml
Procedure: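 U-2932 ABC-DLBCL cells were pretreated or not for 18 h with 1 ug/ml 177Lu-lilotomab satetraxetan (600 MBq/mg), washed and seeded (3000 cells/well) on 384-well plates pre-printed with the Selleck Cambridge Cancer Compound library. Viability was read by RealTime-Glo luminescence on days 3-6 after seeding. Effect = 1 - RLU/mean RLU of the 48 untreated no-drug control wells per plate; Bliss score = (M-E)/(1-Fa), with E the expected Bliss-additive effect.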

## Cc1cc(Nc2cc(N3CCN(C)CC3)nc(Sc3ccc(NC(=O)C4CC4)cc3)n2)n[nH]1 [VX-680 (MK-0457, Tozasertib)]
10 nM, time (day): 3
  growth inhibition by drug alone: 0.0135
10 nM, time (day): 4
  growth inhibition by drug alone: -0.0133
10 nM, time (day): 5
  growth inhibition by drug alone: -0.0455
10 nM, time (day): 6
  growth inhibition by drug alone: -0.102
1000 nM, time (day): 3
  growth inhibition by drug alone: 0.116
1000 nM, time (day): 4
  growth inhibition by drug alone: 0.0957
1000 nM, time (day): 5
  growth inhibition by drug alone: 0.0508
1000 nM, time (day): 6
  growth inhibition by drug alone: 0.219

## O=C1c2ccccc2-c2nc3nonc3nc21
10 nM, time (day): 3
  growth inhibition by drug alone: 0.122
10 nM, time (day): 4
  growth inhibition by drug alone: 0.0829
10 nM, time (day): 5
  growth inhibition by drug alone: -0.0474
10 nM, time (day): 6
  growth inhibition by drug alone: -0.0365
1000 nM, time (day): 3
  growth inhibition by drug alone: 0.144
1000 nM, time (day): 4
  growth inhibition by drug alone: 0.236
1000 nM, time (day): 5
  growth inhibition by drug alone: 0.193
1000 nM, time (day): 6
  growth inhibition by drug alone: 0.28

## O=C(O)Cc1cccc(OCCCN(Cc2cccc(C(F)(F)F)c2Cl)CC(c2ccccc2)c2ccccc2)c1
10 nM, time (day): 3
  growth inhibition by drug alone: 0.116
10 nM, time (day): 4
  growth inhibition by drug alone: 0.0747
10 nM, time (day): 5
  growth inhibition by drug alone: -0.121
10 nM, time (day): 6
  growth inhibition by drug alone: -0.11
1000 nM, time (day): 3
  growth inhibition by drug alone: 0.111
1000 nM, time (day): 4
  growth inhibition by drug alone: 0.127
1000 nM, time (day): 5
  growth inhibition by drug alone: -0.0348
1000 nM, time (day): 6
  growth inhibition by drug alone: -0.224

## Nc1[nH]nc2nnc(-c3c(-c4ccccc4)nn4ccccc34)cc12
10 nM, time (day): 3
  growth inhibition by drug alone: 0.0936
10 nM, time (day): 4
  growth inhibition by drug alone: 0.109
10 nM, time (day): 5
  growth inhibition by drug alone: 0.0192
10 nM, time (day): 6
  growth inhibition by drug alone: -0.0741
1000 nM, time (day): 3
  growth inhibition by drug alone: 0.0442
1000 nM, time (day): 4
  growth inhibition by drug alone: 0.0356
1000 nM, time (day): 5
  growth inhibition by drug alone: -0.0414
1000 nM, time (day): 6
  growth inhibition by drug alone: -0.0395

## C[C@]1(O)C[C@@H](c2nc(-c3ccc4ccc(-c5ccccc5)nc4c3)c3c(N)nccn32)C1 [Linsitinib (OSI-906)]
10 nM, time (day): 3
  growth inhibition by drug alone: -0.0175
10 nM, time (day): 4
  growth inhibition by drug alone: -0.0545
10 nM, time (day): 5
  growth inhibition by drug alone: -0.0282
10 nM, time (day): 6
  growth inhibition by drug alone: 0.0189
1000 nM, time (day): 3
  growth inhibition by drug alone: -0.0281
1000 nM, time (day): 4
  growth inhibition by drug alone: -0.0257
1000 nM, time (day): 5
  growth inhibition by drug alone: -0.0322
1000 nM, time (day): 6
  growth inhibition by drug alone: 0.0723
